Compound activity: PubChem, several laboratories
rCAG binder – molecules binding r(CAG) RNA repeats. AID 651821. inhibition, % at 3 µM. 1.3% of 370,000 active. r(CAG) RNA repeat, TO-PRO-1 dye displacement fluorescence;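 active means inhibition above the plate cutoff, the mean of all test compounds on that plate plus 3 SD, cut at about 35% in these data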;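 further: higher means more dye released from RNA so lower well fluorescence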
Myeloid diff 2 – myeloid differentiation induction; 1% of 360,000 active; ER-HoxA9 myeloid progenitors, lysozyme-GFP differentiation, flow cytometry; calls only at 10 µM;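 active means normalized GFP-positive differentiation at or above the plate's own cutoff, the solvent-only control mean plus 3 SD; inconclusive means no clear call, values can overlap the other calls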;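 further: cells exposed to compound for four days before flow analysis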
FAS TE block – blocks the thioesterase domain of human fatty acid synthase | P49327 | recombinant FAS-TE, OMFH fluorogenic substrate, fluorescence endpoint | inhibition, % at 15 µM | 0.67% of 360,000 active;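 active means compounds whose normalised, plate-corrected inhibition of enzyme fluorescence in the single-dose primary screen is 50% or more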
GRIN3A LBD mod – modulators (binders) of human NR3A ligand-binding domain | 2.5% of 340,000 active | NR3A LBD differential scanning fluorimetry, Tm shift; 0% = protein alone, 100% = glycine-bound protein | Tm shift relative to glycine control, % at 25 µM;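 active means melting temperature shift of at least 10% of the positive control shift, at one fixed dose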
MPTP block – blocks calcium-induced mitochondrial swelling; 1.4% of 360,000 active; isolated mouse mitochondria, Ca2+ swelling absorbance, 30 min; AID 602449; inhibition, % at 10 µM;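 active means inhibition of 50% or more, scaled per plate between neutral and stimulator controls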
Numbers stand for hits; – = inactive; ? = inconclusive; · = not tested or not shown; + = active, no number. The list is not random: actives were taken first. Their share in the collection is about 5.7%.

SMILES | rCAG binder | Myeloid diff 2 | FAS TE block | GRIN3A LBD mod | MPTP block
COc1ccc(C(=O)Nn2c(SCc3ccc([N+](=O)[O-])cc3)nc3ccccc3c2=O)cc1 | – | – | 52 | – | –
COC(=O)c1ccc(NC(=O)c2ccc3c(c2)OCO3)cc1 | – | – | – | – | –
CN(Cc1nc(-c2cnccn2)no1)CC1(c2ccccc2)CC1(C)C (stereo not given) | – | – | – | – | –
Cc1ccc(C)c(N2CCN(S(=O)(=O)c3ccc4c(c3)NC(=O)CO4)CC2)c1 | – | ? | – | 11 | –
Cc1ccccc1S(=O)(=O)N1CCCc2nc(-c3ccc(F)cc3)ccc21 | – | · | · | · | ·
NS(=O)(=O)c1ccc(NC(=O)/C=C/c2ccc(S(=O)(=O)NCc3ccco3)cc2)cc1 | – | ? | – | 38.5 | –
COc1ccc(/C=N/NC(=O)c2[nH]c3ccc(Br)cc3c2-c2ccccc2)cc1 | – | ? | – | 18 | –
COc1ccc2cc(/C=N/NC(=O)CN(c3ccccc3OC)S(=O)(=O)c3ccccc3)c(Cl)nc2c1 | – | · | · | · | ·
O=C(C(=O)N1CCC(c2ccccc2)CC1)c1cccc([N+](=O)[O-])c1 | – | – | · | · | –
O=C(C1CCC(=O)N(C2CCCC2)C1)N1CCC(Oc2cccc(F)c2)CC1 (stereo not given) | – | + | – | 18 | –
NS(=O)(=O)c1ccc(N/N=C/c2ccccc2Br)cc1 | – | – | – | 14 | –
O=C(Nc1ccc(Nc2ccccc2)cc1)Nc1ccccc1Cl | – | – | – | 18 | –
CC(C)OC(=O)c1c(NC(=O)c2cccs2)sc2c1CCCC2 | – | – | – | – | –
Cc1ccccc1NC(=S)NCc1cccn1C | – | – | – | – | –
COc1ccc(NC(=O)CC2C(=O)N(c3cccc(OC)c3)C(=O)N2CCC(C)C)cc1 (stereo not given) | – | – | – | 11 | –
COC(=O)c1ccsc1NS(C)(=O)=O | – | · | · | · | ·
CCCCC(=O)OCC(=O)N1N=C(c2c[nH]c3ccccc23)C(O)C1c1ccc(OC)cc1 (stereo not given) | – | – | – | 30 | –
Cc1ccc(Nc2nc(-c3ccc(O)c(O)c3)cs2)nc1 | – | · | · | 43 | ·
Cc1nc(-c2cccc(NS(=O)(=O)c3ccc4ccccc4c3)c2)cs1 | – | – | – | 10.4 | –
O=C(Nc1ccccc1F)N(CCCN1CCOCC1)Cc1cc2cc3c(cc2[nH]c1=O)OCCO3 | – | – | – | – | –
COc1cc(NC(=O)CSc2nnc(NC(C)C)s2)cc(OC)c1OC | – | – | – | – | –
COCCNC(=O)C1(C)CCCN(C(=O)c2ccc(OC)c(OC)c2)C1 (stereo not given) | – | – | – | · | –
COc1cccc(Nc2nc(-c3sc(NC(=O)c4ccccc4)nc3C)cs2)c1 | – | + | – | – | –
CCN(Cc1ccncc1)C(=O)CCc1nnc(CCc2ccc(OC)cc2)o1 | – | – | – | – | –
CCOC(=O)C1=CN(Cc2cccc(F)c2)S(=O)(=O)NC1c1ccc(Br)cc1F (stereo not given) | – | – | – | – | –
SMILES | rCAG binder | Myeloid diff 2 | FAS TE block | GRIN3A LBD mod | MPTP block
O=C(Nc1ccccc1Cl)Nc1cccnc1Cl | – | – | – | 19 | –
CCOc1ccccc1NC(=O)C(OC(=O)c1ccccc1)c1ccccc1 (stereo not given) | – | – | – | – | –
Cc1[nH][nH]c(=O)c1C(c1cc(Br)ccc1O)c1c(C)[nH][nH]c1=O | – | – | – | – | –
ClCC1NCC(c2ccccc2Cl)c2c1[nH]c1ccccc21 (stereo not given) | – | + | – | – | –
COC(=O)[C@]12C[C@H](CC(=O)NCCC(C)C)C(=O)N(CCC3=CCCCC3)C1=C[C@H](C1CCCC1)O[C@@H]2C | – | · | · | · | ·
Cc1nn(-c2ccc(Cl)cc2)c(Cl)c1/C=N/NC(=O)c1ccc(NS(=O)(=O)c2cccs2)cc1 | 62 | – | – | 14 | –
Cc1cc(N/N=C/c2ccc(Cl)cc2)nc(NCc2ccccc2)n1 | – | – | – | 27 | –
CSc1ccccc1NC(=O)COc1ccccc1C | – | + | – | – | –
CN1CCN(S(=O)(=O)c2cccc(C(=O)NCCOc3ccccc3F)c2)CC1 | – | – | – | – | –
COC(=O)[C@@]12C[C@@H](CC(=O)N3CCC(c4ccccc4)CC3)C(=O)N(Cc3ccc4c(c3)OCO4)C1=CCC(C)(C)C2 | – | – | · | · | –
N/C(=N\OC(=O)c1cccc2ccccc12)c1cccc([N+](=O)[O-])c1 | – | – | – | 26 | –
O=C(NC1CCCc2ccccc21)c1n[nH]c(=O)c2ccccc12 (stereo not given) | – | + | – | – | –
Oc1ccc(-c2csc(Nc3ccccn3)n2)c(O)c1 | – | – | – | 36 | –
COc1ccccc1-n1nc(C)cc1N | – | – | – | – | –
O=C(OCC(=O)N1CCN(c2ccccc2)CC1)c1ccc2ccccc2n1 | – | – | – | 14 | –
O=C(Nc1cccc(NC(=O)c2cccc(F)c2)n1)c1cccc(F)c1 | – | – | – | 12 | –
COC(=O)c1c(N2C(=O)Nc3ccccc3N2O)sc(C)c1C | – | – | – | – | –
Cc1c(Cl)cccc1NC(=O)Nc1ccc(C(N)=O)cc1 | – | – | – | 11 | –
Cc1ccc(NS(=O)(=O)c2ccc(NC(=O)c3cccs3)cc2)cc1 | – | – | – | 20 | –
O=C(Nc1ccc2oc(=O)ccc2c1)c1ccc2ccccc2c1 | – | – | – | 34 | –
CCOC(=O)c1c(NC(=O)C2CCCCC2C(=O)O)sc2c1CCCCC2 (stereo not given) | 45 | – | – | – | –
CCc1nnc(NC(=O)CSc2nc3c(cc2C#N)CCCC3)s1 | – | – | – | – | –
CCCOc1ccc(-c2nc(C#N)c(N3CCC(C(N)=O)CC3)o2)cc1 | – | – | – | – | –
COc1ccc(C(=O)Nc2ccc3[nH]ccc3c2)cc1 | – | – | – | 31 | –
O=C(Nc1ccc2c(c1)CCCN2C(=O)c1cccs1)c1cccc(F)c1 | – | ? | – | – | –
SMILES | rCAG binder | Myeloid diff 2 | FAS TE block | GRIN3A LBD mod | MPTP block
N#Cc1cccc(NC(=O)CN2CCN(Cc3ccccc3)CC2)c1 | – | – | – | – | –
CN1CCN(C2=CC3=CC(=C(C#N)C#N)CCC3CC2)CC1 (stereo not given) | · | + | – | – | –
C[C@@]12C(=O)Nc3ccccc3C(=O)N1[C@H]1c3cc(Cl)ccc3OC[C@@H]1[C@@H]2c1ccccc1 | – | – | – | – | –
COC(=O)[C@]12C[C@H](CC(=O)N3CCOCC3)C(=O)N(Cc3ccccc3)C1=C[C@H](C(C)(C)C)O[C@@H]2C | – | · | · | · | ·
CCOc1ccc(/C=C2\NCCc3cc(OCC)c(OCC)cc32)cc1OCC | – | · | · | · | ·
O=S(=O)(Nc1ccc(-n2cccc2)cc1)c1ccc(Cl)cc1Cl | – | – | – | 13.5 | –
Cc1ccc(NC(=O)Cn2nnc(C(=O)Nc3ccc(F)c(Cl)c3)c2N)cc1 | – | – | – | 32 | –
CCCCOC(=O)Nc1ccc(S(=O)(=O)Nn2cnnc2)cc1 | – | – | – | – | –
CC(=O)N1CCC(=NNc2ccc(S(N)(=O)=O)cc2[N+](=O)[O-])CC1 | – | – | – | – | –
